Our source for the growth values is PubChem BioAssay (NCI).

What all share (test): NCI-60 one-dose screen, 48 h (100 = growth as untreated, 0 = no growth, -100 = all killed)
The subject of one test is HCT-15 colon. The settings on record: 10 µM unless noted.
Another test concerns HT29 colon. The settings on record: 10 µM unless noted.
The next test deals with SNB-75 CNS. Particulars: 10 µM unless noted.
Another test deals with SNB-19 CNS. Particulars: 10 µM unless noted.
The next test relates to U251 CNS. Particulars: 10 µM unless noted.
A further test concerns SK-MEL-5 melanoma. Particulars: 10 µM unless noted.
Another test has as its system UACC-62 melanoma. Particulars: 10 µM unless noted.
For a further test, the system named is LOX IMVI melanoma. Particulars: 10 µM unless noted.
The subject of a further test is SK-MEL-28 melanoma. The settings on record: 10 µM unless noted.
Another test relates to SK-MEL-2 melanoma. The settings on record: 10 µM unless noted.
The test system of the next test is EKVX NSCLC. Particulars: 10 µM unless noted.
Another test has as its system SN12C renal. Particulars: 10 µM unless noted.
The test system of the next test is UO-31 renal. The settings on record: 10 µM unless noted.
Another test deals with TK-10 renal. Particulars: 10 µM unless noted.
In a further test the test system is ACHN renal. The settings on record: 10 µM unless noted.
Another test deals with CAKI-1 renal. The settings on record: 10 µM.
Another test concerns A498 renal. The settings on record: 10 µM unless noted.
A further test has as its system CCRF-CEM leukemia. The settings on record: 10 µM unless noted.
In another test the test system is MOLT-4 leukemia. The settings on record: 10 µM unless noted.
For another test, the system named is PC-3 prostate. The settings on record: 10 µM unless noted.

The panel holds about 83,000 compounds, 20% with a hit somewhere; the sample as a whole holds those more often.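 Testing used 96-well plates and a 48-hour single-concentration exposure. Example: -40 means 40% of the starting cells died.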 Values without a mark were called inactive. Activity calls are given as the source filed them. How the source made its calls: active means growth percent below 10; inactive means the rest.

As to `COc1ccc(C(=O)n2cc(C=O)c3ccccc32)cc1`, the growth with HCT-15 colon was 87.9%; in the test on HT29 colon, 118%; with SNB-75 CNS it was 99%; in the test on SNB-19 CNS, 87.5%; in the test on U251 CNS, 93.9%; in the test with SK-MEL-5 melanoma, 98.1%. Also, the growth is 81.6% with UACC-62 melanoma; 76.2% with LOX IMVI melanoma; 102% in the test with SK-MEL-28 melanoma; 104% with SK-MEL-2 melanoma; 97.6% in the test on EKVX NSCLC; 94.7% in the test on SN12C renal. Further, the growth in the test with UO-31 renal is 70.9%; in the test on TK-10 renal it was 123%; with ACHN renal it was 92.4%; in the test on CAKI-1 renal, 85%; with A498 renal it was 122%; with CCRF-CEM leukemia, 103%. Further, the growth in the test with MOLT-4 leukemia is 101%.

For `C=C(C)[C@@H]1CC[C@]2(C)[C@H](CC=C3[C@@H]4CC(C)(C)CC[C@]4(C(=O)NCC#CCN4CCN(C)CC4)CC[C@]32C)[C@@]1(C)CCC#N`, the growth with HCT-15 colon was 21.4%; with HT29 colon it was 26.8%; with SNB-75 CNS, 67%; in the test with SNB-19 CNS, 72.5%; with U251 CNS, 53.6%; in the test with SK-MEL-5 melanoma, 53.4%. Also, the growth is 79% in the test with UACC-62 melanoma; 12.3% with LOX IMVI melanoma; 96.9% in the test on SK-MEL-28 melanoma; 94% in the test on SK-MEL-2 melanoma; 81.6% in the test on EKVX NSCLC; 76% in the test on SN12C renal. The growth in the test on UO-31 renal is 60%; in the test with TK-10 renal it was 83.9%; with ACHN renal it was 78.5%; in the test with CAKI-1 renal it was 30.7%; in the test on A498 renal it was 84.1%; in the test with CCRF-CEM leukemia, 48.9%. Also, in the test with MOLT-4 leukemia, the growth was 19%.

As to `COc1ccc(Cn2cc3c(c2-c2cc(OC)c(OC)c(OC)c2)CCCc2cnoc2-3)cc1`, the growth in the test with HCT-15 colon was 20.1%; in the test on HT29 colon, 14.7%; in the test on SNB-75 CNS, -17.6% (active); in the test with SNB-19 CNS it was 23.1%; in the test on U251 CNS, 28.6%; in the test on SK-MEL-5 melanoma, 21.6%. For the same molecule, the growth in the test with UACC-62 melanoma was 33.9%; in the test with LOX IMVI melanoma, 35.8%; in the test on SK-MEL-28 melanoma it was 64.4%; in the test on SK-MEL-2 melanoma it was 54.9%; in the test on EKVX NSCLC, 40.2%; with SN12C renal it was 36.3%. In addition, the growth with UO-31 renal is 30.7%; in the test with TK-10 renal, 67.5%; with ACHN renal it was 36.3%; with CAKI-1 renal, 19.6%; in the test on MOLT-4 leukemia it was 8.85% (active).

As to `COc1ccc(-c2oc3cc(O)cc(O)c3c(=O)c2OC)cc1O`, the growth with HCT-15 colon is 33.2%; in the test on HT29 colon it was 57%; in the test on SNB-75 CNS it was -24.3% (active); with SNB-19 CNS it was 28.2%; in the test with U251 CNS, 15.6%; in the test with PC-3 prostate, 24.1%. The growth in the test on LOX IMVI melanoma is 36.8%; in the test with SK-MEL-2 melanoma, 13.2%; in the test with EKVX NSCLC, 38.7%; in the test on UO-31 renal, 26.2%; in the test with TK-10 renal it was 52.3%; in the test on ACHN renal, 34.1%. The growth in the test with CAKI-1 renal is 14.9%; with A498 renal, -6.41% (active); with CCRF-CEM leukemia, 2.67% (active); in the test with MOLT-4 leukemia, 21.4%.

Consider `COc1ccc(-c2nc(SCC(C)C)nc(N/N=C\c3cccc([N+](=O)[O-])c3)c2C#N)cc1`, for which the growth in the test on HCT-15 colon is 46.3%; in the test on HT29 colon it was 49.9%; in the test on SNB-75 CNS, -11.2% (active); in the test on SNB-19 CNS it was 38.6%; with U251 CNS it was 13%; in the test on SK-MEL-5 melanoma, 68.3%. Further, the growth is 75.6% in the test with UACC-62 melanoma; 77.7% with SK-MEL-28 melanoma; 86.2% with SK-MEL-2 melanoma; 47.7% in the test with EKVX NSCLC; 43.3% in the test on SN12C renal; -36.4% (active) in the test with UO-31 renal. Besides, the growth with TK-10 renal was 91.4%; in the test on ACHN renal, 8.66% (active); in the test on CAKI-1 renal, 31.8%; with A498 renal, 47.6%; in the test with CCRF-CEM leukemia, 80.9%; in the test with MOLT-4 leukemia it was 75.1%.

As for `Cc1nn(-c2ccccc2)cc1/C=N/Nc1nc(Nc2ccccc2)nc(Nc2ccc(S(N)(=O)=O)cc2)n1`, the growth in the test on HCT-15 colon is 7.54% (active); in the test on HT29 colon it was 5.91% (active); in the test on SNB-75 CNS it was 44.8%; in the test with SNB-19 CNS, 7.01% (active); in the test with U251 CNS it was -22.3% (active); in the test on SK-MEL-5 melanoma, -44.3% (active). For the same molecule, the growth was -27.8% (active) in the test on UACC-62 melanoma; -25.7% (active) in the test on LOX IMVI melanoma; -13.9% (active) with SK-MEL-28 melanoma; 54.8% in the test with SK-MEL-2 melanoma; 18.8% with EKVX NSCLC; 0.245% (active) in the test with SN12C renal. Further, the growth was -4.7% (active) in the test with UO-31 renal; 44.5% in the test on TK-10 renal; 0.841% (active) in the test on ACHN renal; -27.8% (active) with CAKI-1 renal; -30.3% (active) with A498 renal; 8.85% (active) in the test with CCRF-CEM leukemia. In the test on MOLT-4 leukemia, the growth was 6.35% (active).

On to `CC1=CC(=O)CC(C)(C)[C@@]1(O)/C=C/C(C)=C\C(=O)O`, for which the growth in the test with HCT-15 colon is -23.1% (active); in the test on HT29 colon, -36.9% (active); with SNB-75 CNS it was -41.2% (active); with SNB-19 CNS, -9.04% (active); in the test on U251 CNS it was -18.5% (active); with SK-MEL-5 melanoma it was -83% (active). The growth is -56.9% (active) in the test with UACC-62 melanoma; -75.8% (active) in the test on LOX IMVI melanoma; -34.6% (active) with SK-MEL-28 melanoma; -52.4% (active) with SK-MEL-2 melanoma; -29.6% (active) in the test on EKVX NSCLC; -15.1% (active) in the test with SN12C renal. Further, the growth is -31.6% (active) in the test on UO-31 renal; -25.5% (active) in the test with TK-10 renal; -7.21% (active) in the test on ACHN renal; -72.7% (active) with A498 renal; 0.0714% (active) in the test with CCRF-CEM leukemia; -9.99% (active) with MOLT-4 leukemia.

For the molecule `COc1cc(-c2nc(SCc3ccc(C)cc3)[nH]c(=O)c2C#N)ccc1OCc1ccccc1`, the growth is 97.9% in the test on HCT-15 colon; 109% in the test with HT29 colon; 96.6% in the test with SNB-75 CNS; 97.2% in the test with SNB-19 CNS; 102% in the test with U251 CNS; 87.8% with SK-MEL-5 melanoma. Also, the growth with UACC-62 melanoma is 97.8%; with LOX IMVI melanoma it was 114%; in the test with SK-MEL-28 melanoma, 101%; with EKVX NSCLC it was 107%; in the test on SN12C renal, 116%; in the test on UO-31 renal it was 91.8%. Besides, the growth in the test with ACHN renal was 105%; in the test with CAKI-1 renal, 95.2%; with CCRF-CEM leukemia, 116%; with MOLT-4 leukemia it was 129%.

On to `COc1ccc(NC(=O)[C@H](C)NC(=O)OC(C)(C)C)cc1C(=O)Nc1cccc(-c2cc(=O)c3c(OC)c(OC)c(OC)cc3o2)c1`, for which the growth in the test with HCT-15 colon is 3.87% (active); in the test on HT29 colon it was -10.5% (active); in the test with SNB-75 CNS, -18.3% (active); in the test on SNB-19 CNS, 16.9%; in the test on U251 CNS it was -34.1% (active); in the test with SK-MEL-5 melanoma it was -91.1% (active). Besides, the growth in the test on UACC-62 melanoma was -40.8% (active); with LOX IMVI melanoma, -73.7% (active); in the test with SK-MEL-28 melanoma it was 0.755% (active); in the test with EKVX NSCLC it was 3.7% (active); in the test on SN12C renal, 2.23% (active); with UO-31 renal, 16.8%. Besides, the growth was -3.36% (active) with TK-10 renal; 10.3% in the test with ACHN renal; 17.4% in the test on CAKI-1 renal; -53.3% (active) in the test on A498 renal; 3.69% (active) in the test on CCRF-CEM leukemia; 7.83% (active) in the test with MOLT-4 leukemia.

With `C=C1C(=O)O[C@@H]2C[C@@H](C)/C=C\C(=O)[C@](C)(OC(C)=O)C[C@H](OC(=O)/C(C)=C\C)[C@@H]12`, the growth in the test on HCT-15 colon is -26% (active); in the test with HT29 colon, -48.6% (active); with SNB-75 CNS it was 38.2%; with SNB-19 CNS, 60.1%; in the test with U251 CNS it was 2.55% (active); in the test with PC-3 prostate it was 1.27% (active). Moreover, the growth with LOX IMVI melanoma was -75.1% (active); in the test on SK-MEL-2 melanoma, -15.9% (active); in the test with EKVX NSCLC, 5.52% (active); with UO-31 renal, -88.6% (active); in the test with TK-10 renal it was -61% (active); in the test on ACHN renal it was -75.5% (active). The growth was -11.1% (active) in the test with CAKI-1 renal, 38.8% in the test with A498 renal, -17% (active) in the test with CCRF-CEM leukemia and 2.13% (active) with MOLT-4 leukemia.
